# From PubChem BioAssay (NCI)
# This is part of a sample that, as a whole, favours compounds with a hit. Of some 83,000 tested, about 20% had one in any assay.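 Cell lines were cultured in 96-well plates, exposed to a single compound concentration, and assessed for percent growth 48 hours later.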 Unmarked numbers belong to inactive results. Activity calls are given as the source filed them. Rule for the calls: active = growth percent below 10; inactive = the rest.
# Tests used:
# Assay in all cases: NCI-60 one-dose screen, 48 h (100 = growth as untreated, 0 = no growth, -100 = all killed)
# Conditions in all cases: 10 µM unless noted
# T-47D breast = test system: T-47D breast
# BT-549 breast = test system: BT-549 breast
# MDA-MB-435 melanoma = test system: MDA-MB-435 melanoma
# SW-620 colon = test system: SW-620 colon
# MCF7 breast = test system: MCF7 breast
# HCT-116 colon = test system: HCT-116 colon
# HCC-2998 colon = test system: HCC-2998 colon
# KM12 colon = test system: KM12 colon
Structure (SMILES),growth (T-47D breast),growth (BT-549 breast),growth (MDA-MB-435 melanoma),growth (SW-620 colon),growth (MCF7 breast),growth (HCT-116 colon),growth (HCC-2998 colon),growth (KM12 colon)
COc1ccc(S(=O)(=O)N2CCCCCC2)cc1NC(=O)c1[nH]c(C)c2c1CCCCC2=O,9.29% (active),42.2%,25.6%,60.8%,17.9%,23.8%,20.2%,32.8%
CN(C)CCCNc1c2ccccc2nc2ccccc12,68.5%,72.6%,96.1%,103%,92%,99%,107%,97.3%
COc1cccc(-c2nc3sccn3c2-c2ccnc(NCCCNS(=O)(=O)c3c(Cl)cccc3Cl)c2)c1,5.35% (active),43.2%,64.5%,76.8%,65.8%,52.6%,84.8%,68.2%
C=CC(=O)Nc1cccc(-c2nc(SC)nc(NCCc3ccc(OC)c(OC)c3)c2C#N)c1,8.57% (active),25%,24.2%,80.8%,16.5%,31.4%,87.1%,64.6%
C#CCOc1ccc2ncnc(N3CCN(C(=O)CCl)CC3)c2c1,-48.7% [8.25 µM] (active),56.8% [8.25 µM],86.6% [8.25 µM],47.1% [8.25 µM],65.1% [8.25 µM],27.7% [8.25 µM],112% [8.25 µM],108% [8.25 µM]
CN(C)c1ccc(N=Nc2ccc(Br)cn2)c(O)c1,30.2%,38.2%,33%,26.1%,10.4%,25.5%,34.3%,26.7%
Nc1ccc(-c2cc3c(Nc4ccc(Oc5cccc(C(F)(F)F)c5)c(Cl)c4)ncnc3s2)cc1,43.8%,73%,70.3%,101%,34.7%,67.9%,69%,44.5%
O=C(COc1cccc(/C=C2\COc3ccc(Cl)cc3C2=O)c1)c1ccc(Cl)cc1,71.9%,84.7%,91.2%,51%,0.286% (active),31.1%,129%,77.1%
C(=N/Nc1ncc(-c2cc3cc(-c4ccccc4)ccc3o2)s1)/c1cccs1,100%,110%,95.9%,99.7%,89.7%,91.5%,100%,97%
COc1cccc(-c2nc3sccn3c2-c2ccnc(NCCNS(=O)(=O)c3ccccc3)c2)c1,-18.3% (active),6.29% (active),22.6%,40.8%,27.4%,18.5%,53.2%,22.2%
CCCOc1cc2ccccc2cc1C(=O)Nc1nc(N)c2c(ccc3nccc32)[nH]1,-51% (active),-41% (active),-94.5% (active),-80.4% (active),-52.3% (active),-58.9% (active),-68.3% (active),-72.8% (active)
CCc1nc(N)nc(N)c1C#CC(C)c1cc(-c2ccnc(C)c2)c2oc(C)nc2c1 (configuration not stated),9.59% (active),18.2%,19.4%,16.9%,8.57% (active),11.6%,13%,5.92% (active)
COc1ccc(-n2nc(C)c3c(Oc4ccc(NC(=O)Nc5c(Cl)cccc5Cl)cc4)ncnc32)cc1,87.4%,117%,100%,95.7%,96.4%,109%,100%,100%
Cc1cn2c(/C=C3/C(=O)Nc4c3ccc3ccccc43)c(C(F)(F)F)nc2s1,28.1%,37.2%,-47.2% (active),18.2%,15.4%,30.6%,46.6%,15.3%
CON1C(=O)CC[C@]2(C)[C@H]3CC[C@@H]4C([C@@]5(C)CCC(=O)O5)CC[C@@]4(C)[C@]3(C)CC[C@H]2C1(C)C (some centres not stated),90.7%,103%,101%,103%,94.8%,91.4%,108%,101%
O=C1/C(=C/c2ccc3c(c2)OCO3)SC(=S)N1CCc1ccc(O)cc1,59.2%,96.6%,94%,111%,112%,101%,103%,86.3%
CC(=O)Nc1ccc(S(=O)(=O)Nc2cccc(-c3nc(-c4ccc(NC(=O)c5cccnc5)cc4Cl)no3)c2)cc1,14%,33.3%,6.69% (active),29.5%,17.1%,30.4%,69.1%,28.7%
CN1C(=O)C2(SCC(C(=O)NCc3ccccc3)N2C(=O)C2CCCCC2)c2ccccc21 (configuration not stated),101%,98.3%,81.2%,91.8%,94.8%,96.2%,109%,92.1%
COc1ccc(/C=N/C2=C(C#N)C(c3ccc(N(C)C)cc3)c3ccc4ccccc4c3O2)cc1 (configuration not stated),72%,48.4%,4% (active),46.1%,45%,43.4%,96.3%,44.1%
COc1nc2c(c(=O)n1C)CN(Cc1ccccc1)C=N2,67.1%,-4.81% (active),117%,99.6%,101%,107%,113%,98.9%
COc1ccccc1NS(=O)(=O)c1ccc2oc(SC(C)C)nc2c1,67.2%,87.6%,88.2%,102%,82.3%,63.4%,26%,98.7%
O=C(/C=C/c1ccccc1)c1ccc(O)c(CN2CCN(c3cc4c(cc3F)c(=O)c(C(=O)O)cn4C3CC3)CC2)c1,27.9%,28.2%,18.6%,23.4%,8% (active),3.95% (active),41.2%,31.8%
CC(=O)Oc1ccc(Cl)cc1CN(C(C)=O)C1CCCCC1,104%,107%,115%,105%,97.6%,102%,99.4%,112%
Cc1nc2c3c(-c4ccccc4)c(-c4ccccc4)oc3ncn2n1,70%,101%,100%,96.9%,101%,88.5%,96.2%,99.3%
CC1=C(O)C(=O)C(C(C#N)(C#N)C(C#N)C#N)C1 (configuration not stated),107%,95%,96.8%,102%,92.1%,102%,95.3%,97.7%
COc1ccc(-c2nc3ccc(-c4nc5ccc(N6CCN(c7ccc(F)cc7)CC6)cc5[nH]4)cc3[nH]2)cc1OC,43.8%,76.3%,90.1%,46.5%,9.99% (active),11.2%,95.1%,95%
COc1ccc(N=Nc2nccs2)c(O)c1,36.5%,74.1%,58.7%,34.4%,20.4%,22.3%,60.8%,33.3%

Structure (SMILES),growth (T-47D breast),growth (BT-549 breast),growth (MDA-MB-435 melanoma),growth (SW-620 colon),growth (MCF7 breast),growth (HCT-116 colon),growth (HCC-2998 colon),growth (KM12 colon)
Cn1ccnc1C(=O)/C=C/c1ccc(CC(=O)Nc2ccccc2)cc1,15.2%,22.4%,13.5%,2.2% (active),12%,18.2%,29%,3.7% (active)
N=C(N)c1ccc(-c2ccc(-c3ccc4ccccc4c3)s2)s1,7.01% (active),82.5%,11.3%,-70.9% (active),-66.7% (active),-70.5% (active),-69.1% (active),-27.2% (active)
Cn1cc(-c2nonc2-c2c[nH]c3ccccc23)c2cccnc21,27%,58.6%,-22.6% (active),14.1%,19.4%,24.3%,69.9%,20.1%
Clc1ccc2c(NCCCCNc3nc(N4CCOCC4)nc4ccccc34)ccnc2c1,8.21% (active),107%,14.1%,14.9%,33.3%,-7.74% (active),58.3%,33.4%
CC1=C[C@H]2c3c(c(O)c(O)c4oc5c(C)cccc5c(=O)c34)[C@H](c3cc(O)c(O)c4oc5c(C)cccc5c(=O)c34)[C@H]2C(C)(C)C1,13.7%,27.2%,-17.3% (active),18.7%,9.38% (active),1.97% (active),11.2%,7.31% (active)
COc1cc2nc(N3CCCC3)nc(NCC3CCCCC3)c2cc1OC,-49.9% (active),42.6%,-72.3% (active),-41.6% (active),-78.8% (active),-65.2% (active),-60.1% (active),75.4%
Cc1ccccc1COc1ccc(-c2onc(C)c2-c2ccc(Cl)cc2)cc1,61.1%,66.2%,-1.01% (active),31.7%,31.7%,34%,86.6%,54.3%
CCOC(=O)c1c(C)oc2ncnc(N3CCN(C(=O)COc4ccc(SC)cc4)CC3)c12,61.7%,90.8%,103%,102%,92.6%,91.6%,110%,95.6%
N#CN1CCC[C@H]1C(=O)N1CCc2c(-c3[nH]nc4ncccc34)cccc21,13%,-37.6% (active),-61.6% (active),15.1%,5.76% (active),-19.6% (active),-6.99% (active),-14% (active)
COc1cc(/C=C/c2cc(O)c3cc(C(C)=O)c(=O)oc3c2)cc2c1O[C@]1(C)CC[C@@H](O)C(C)(C)[C@H]1C2,60%,35%,21.2%,28.4%,5.64% (active),44.2%,67%,57.6%
O=c1ccccc(-c2ccc(Br)cc2)c1O,26.7%,23.8%,25.8%,26.8%,14.3%,18.6%,41.5%,24.6%
O=C1CC[C@H](c2ccc(O)c3c2C(=O)[C@@H]2O[C@@H]2C3=O)c2cccc(O)c21,-26.1% (active),86.8%,47.3%,-41.3% (active),-31.5% (active),5.4% (active),101%,85.1%
CC[N+](CC)=c1sc2c(s1)C(c1ccc(Cl)cc1)Oc1ccc(Cl)cc1-2 (configuration not stated),-2.38% (active),4.07% (active),2.5% (active),2.29% (active),4.58% (active),6.48% (active),-15.1% (active),-28.8% (active)
Cc1ccc(NC(=O)C2CCC(CN3CCN(C)CC3)CC2)cc1Nc1nccc(-c2cccnc2)n1 (configuration not stated),86.2%,103%,93.5%,98.4%,83.8%,101%,106%,97.3%
c1csc(C2=NN3C(C2)c2ccccc2OC3c2ccncc2)c1 (configuration not stated),93.2%,92.4%,99.6%,103%,77.3%,102%,96.3%,92.2%
C#Cc1cccc(NC(=O)c2ccccc2NC(=O)C=C)c1,76.6% [8.25 µM],102% [8.25 µM],103% [8.25 µM],109% [8.25 µM],82.4% [8.25 µM],102% [8.25 µM],104% [8.25 µM],97.8% [8.25 µM]
CCN1CCC2(CC1)NC(=O)c1c(c3ccc(Cl)c(Cl)c3n1C)C2C#N (configuration not stated),75%,37.2%,-59.9% (active),37.6%,35%,14%,-5.34% (active),41.2%
CCOC(=O)n1cc(-c2nonc2-c2cn(C)c3ncccc23)c2cc(F)ccc21,10.4%,93.1%,94.7%,89.5%,27.2%,69.5%,86.4%,73.5%
O=C(Nc1ccc(Cl)cc1)c1cc2cc(F)ccc2cc1O,-7.01% (active),1.77% (active),10.5%,15.5%,7.1% (active),12.3%,27.8%,12.3%
CC(C)C1=C[C@@]23CC[C@@H]4[C@](C)(CCC[C@@]4(C)C(=O)N4CCCNCC4)[C@H]2C[C@@H]1[C@H]1C(=O)CCC(=O)[C@H]13,100%,104%,109%,105%,90.4%,103%,107%,101%
O=C(/C=C/c1cccc([N+](=O)[O-])c1)c1ccc(O)c(CN2CCN(c3cc4c(cc3F)c(=O)c(C(=O)O)cn4C3CC3)CC2)c1,10.9%,6.04% (active),11.2%,-43% (active),1.85% (active),-59.5% (active),35.5%,-12.2% (active)
COc1cccc(-c2nc3sccn3c2-c2ccnc(NCCCNS(=O)(=O)c3cccc(F)c3)c2)c1,-8.47% (active),6.32% (active),12.2%,50%,24.8%,20.8%,64.7%,23.2%
CCC([N+](=O)[O-])S(=O)(=O)c1ccc(C)cc1 (configuration not stated),92.6%,109%,113%,104%,101%,98.7%,64.5%,136%
CCCCn1c(-c2ccc(C(=O)O/N=C(\N)c3ccc4ccccc4c3)cc2)nc(-c2ccccc2)c1-c1ccccc1,46.2%,87.9%,85.1%,80.1%,61.2%,60.8%,95.8%,76.7%
CC1=C/C(=C(\c2ccc(N(C)C)cc2)c2ccc([N+](C)(C)C)cc2)C=CC1=[N+](C)C,52.2%,96.1%,78.4%,66.5%,59.9%,36.1%,77.3%,61.4%
Cc1nn(-c2cc(=O)[nH]c3ccc(Cl)cc23)c(N)c1C#N,97.1%,111%,103%,98.7%,92.3%,101%,102%,104%
O=C1NC(=Nc2ccc(O)cc2)S/C1=C\c1cccc(Cl)c1,76%,64.9%,2.14% (active),30.7%,18.6%,24.2%,83.8%,21.9%
